# Results reported in PubChem BioAssay AID504690 (Sanford-Burnham Center for Chemical Genomics, 2011).
# In all, about 350,000 compounds went through this assay and about 2,700 (0.77%) were called active.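 The calls were made as follows: active = inhibition reaching at least a set limit at 20 µM in the primary screen (cut at about 59% in these data); inactive = the rest.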 Shown is part of a subset that was picked to be rich in actives.
# Tested on: glucose-6-phosphate dehydrogenase-6-phosphogluconolactonase (Plasmodium falciparum 3D7)
# Test: PfG6PD enzyme inhibitors, primary screen, biochemical, fluorescence intensity, uHTS (AID 504690);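 also: 0% = DMSO wells with substrate and 100% = DMSO wells lacking glucose-6-phosphate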
# Details: PfGluPho enzyme, NADPH resazurin-diaphorase fluorescence; at 20 µM; active compounds read high
row,SMILES,inhibition
1,O=C(OCc1ccccc1)N1CCC2CC1c1ccc(-c3ccc4c(c3)OCO4)cc12 (centres undefined),2.75% (inactive)
2,O/N=C(\c1ccc2c(c1)OCCO2)C1CCCCC1,-2.41% (inactive)
3,Cc1ccc(/C=C/C(=O)Nc2cc(S(=O)(=O)N3CCCCCC3)ccc2OCC(F)(F)F)o1,35.9% (inactive)
4,C[n+]1cccc(C(=O)O)c1,-8.19% (inactive)
5,Cc1nc(N2CCOCC2)sc1C(=O)NN,61.7% (active)
6,COC(=O)/C=C\C(=O)Nc1cccc([N+](=O)[O-])c1,45.2% (inactive)
7,CCc1cccc2c3c([nH]c12)C(CC)(CC(=O)O)OCC3 (centres undefined),-16.9% (inactive)
8,Cc1ccc2c(c1)N(CC(=O)NCC1CCCO1)C(=O)CO2 (centres undefined),0.68% (inactive)
9,CN(C)c1ccc(-c2nnc(-c3cccnc3)o2)cc1,3.13% (inactive)
10,Cc1ccccc1Nc1c([N+](=O)[O-])ccc2nonc12,-0.06% (inactive)
11,Cc1cccc(C)c1NC(=O)CNC(=O)c1c(C)nn(-c2ccccc2)c1C,-4.32% (inactive)
12,O=C(Nc1ccc(S(=O)(=O)N2CCOCC2)cc1)c1ccc2ncsc2c1,72.8% (active)
13,COc1ccc(CCn2c(NN=C3CCCC3)nc3c2c(=O)[nH]c(=O)n3C)cc1,77.3% (active)
14,N/C(=N\OC(=O)CCn1cccc(C(F)(F)F)c1=O)c1ccc(OC(F)(F)F)cc1,-3.22% (inactive)
15,CCOC(=O)c1ccccc1CN1C(=O)c2ccccc2S1(=O)=O,-6.44% (inactive)
16,NS(=O)(=O)c1ccc(CNC(=O)c2cc(S(=O)(=O)N3CCOCC3)ccc2N2CCCC2)cc1,2.61% (inactive)
17,Fc1ccc(OCc2nn3c(Cn4nnc5ccccc54)nnc3s2)cc1,57.3% (inactive)
18,CCOC(=O)c1cc(-c2sc(NC(=O)c3ccccc3)nc2C)n(CCO)n1,5.2% (inactive)
19,CCCCCN(C(=O)CCC(=O)OCC(=O)NCc1ccc(OC)cc1)c1c(N)n(CCCC)c(=O)[nH]c1=O,6.98% (inactive)
20,O=C(/C=C/c1ccco1)Nc1ccc(Oc2ccccc2)cc1,62.8% (active)

row,SMILES,inhibition
1,CCc1cccc(NC(=S)N(CCN(C)C)C2CCN(C(C)C)CC2)c1,-1.59% (inactive)
2,COc1cc2c(cc1OC)C(C(=O)NCc1ccco1)C1c3ccccc3CCN1C2=O (centres undefined),0.17% (inactive)
3,FC(F)(F)c1cccc(-c2cc3ccccc3nc2N2CCCC2)c1,13.8% (inactive)
4,Cc1ccc(OCC(=O)NC(C)c2ccccc2)c([N+](=O)[O-])n1 (centres undefined),-11.2% (inactive)
5,COc1ccc(-c2c(C)cc3oc(=O)cc(-c4ccccc4)c3c2C)cc1C=O,1.07% (inactive)
6,O=C(NC(=O)c1cc(OCC(F)(F)F)ccc1OCC(F)(F)F)Nc1ccccc1,15.2% (inactive)
7,CCc1c(C)[nH]c(=S)c(C#N)c1C,60.6% (active)
8,C#CCOCCOCCOCCNc1nc(N2CCN(C(=O)CCCCCCCCCCNC(=O)[C@H]([C@@H](C)CC)n3cc(CCCCN=C(N)N)nn3)CC2)nc(N2CCN(C(=O)CCCCCCCCCCNC(=O)[C@H](CO)n3cc(CCCSC)nn3)CC2)n1,44.4% (inactive)
9,CCOC(=O)C1(CCOc2ccccc2)CCN(C(=O)c2cncs2)CC1,-8.03% (inactive)
10,Cc1ccc(-n2c(-c3ccc(Cl)cc3)n[nH]c2=S)cc1,39.8% (inactive)
11,Brc1ccc(C2=CC(c3ccco3)n3ncnc3N2)cc1 (centres undefined),23.3% (inactive)
12,C/C=C/C=C/C(=O)OCC(=O)Nc1ccc(Cl)cc1,8.86% (inactive)
13,Nc1ccc2[nH]c(=S)sc2c1,74.7% (active)
14,COc1cc(OC)c(C(=O)Nc2ccccc2-c2ccccc2)cc1OC,6.28% (inactive)
15,Cc1c(-c2ccccc2)n[nH]c1C(=O)N=Nc1c(O)[nH]c2ccccc12,88.8% (active)
16,CCOC(=O)C(NC(C)=O)C(=O)Nc1ccc(OC)cc1 (centres undefined),-2.17% (inactive)
17,O=C(CNC(=O)c1cccs1)N/N=C/c1cccc(Br)c1,-3.31% (inactive)
18,Clc1ccc(Nc2ccc3ccccc3n2)cc1,31.9% (inactive)
19,O=C(CN1CCN(c2cccc(Cl)c2)CC1)Nc1ccc(S(=O)(=O)N2CCOCC2)cc1,7.9% (inactive)
20,CN(C)C(=O)c1ccc(NC(=O)COC(=O)c2cc3c(s2)CCCCC3)cc1,-5.04% (inactive)

row,SMILES,inhibition
1,C/C(CC(=O)NC(C)c1ccccc1)=N\NC(N)=S (centres undefined),6.14% (inactive)
2,COc1ccc2oc(=O)cc(CN3CCOCC3)c2c1,-5.99% (inactive)
3,COc1ccc(OC)c(NC(=O)c2cccc(S(=O)(=O)N3CCN(C(C)=O)CC3)c2)c1,-11.9% (inactive)
4,COc1ccc(-c2nn(-c3ccccc3)cc2/C=N/Nc2ccccn2)cc1OC,70.3% (active)
5,COc1ccc(C(=O)Nc2cc(C)c(NC(=O)c3ccccc3OC)cn2)cc1,79.1% (active)
6,CCOc1ccc(NS(=O)(=O)c2ccc(Cl)c(C(=O)N(C)Cc3cccnc3)c2)cc1,-26.1% (inactive)
7,COc1ccc(C(=O)N2CCN(c3ncccn3)CC2)cc1S(=O)(=O)N1CCOCC1,4.39% (inactive)
8,Cc1ccc(OCC(=O)Nc2ccccc2Sc2ccc(Cl)cc2)c([N+](=O)[O-])n1,99.2% (active)
9,O=C(N/N=C/c1cccc(Br)c1)c1ccc(N2CCCC2=O)cc1,9.79% (inactive)
10,Cc1cccc(-n2c(N)c(C(=O)N3CCN(C)CC3)sc2=S)c1,79.6% (active)
11,Cc1cc(C)c2c(c1)c(C)cc1nnc(SCC(=O)NCc3ccco3)n12,46.3% (inactive)
12,O=C(CSc1ccc(C(F)(F)F)cc1[N+](=O)[O-])NCCOc1ccccc1,4.59% (inactive)
13,CCCCN1Cc2c(nc3cc(-c4ccccc4)[nH]n3c2=O)C1=O,-27.7% (inactive)
14,CCOC(=O)c1cccc(NC(=O)CCn2nnc3ccccc32)c1,-9.98% (inactive)
15,CC1(c2ccc3ccccc3c2)NC(=O)N(CC(N)=O)C1=O (centres undefined),-14% (inactive)
16,CN(C)CCCNC(=S)N1CCN(c2nc(-c3ccccc3)cs2)CC1,7.81% (inactive)
17,CCN(C(=O)COC(=O)CCC(=O)c1cccs1)C1CCCCC1,-5.84% (inactive)
18,C[C@@H]1CN([C@@H](C)CO)S(=O)(=O)c2ccc(-c3ccc(C(=O)N(C)C)cc3)cc2O[C@@H]1CN(C)Cc1ccccc1C(=O)O,1.43% (inactive)
19,COC(=O)C1(CCSC)NC(c2ccc(OC)cc2OC)C2C(=O)N(c3cccc(C(C)=O)c3)C(=O)C21 (centres undefined),-2.47% (inactive)
